Test results: PubChem BioAssay
Where “and” joins values, the source holds several entries; their conditions need not be identical. Identical values can stand only once. Results filed as inconclusive are left out. Calls of active or inactive are those of the source.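 How the source made its calls, unless noted: active means normalized viability below 100% at a tested concentration; inactive means the rest.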

Columns and labels:
[1] = viability loss in pontine glioma line – cell-based, SU-DIPG-XXV, MIPE5.0, CellTiter-Glo, qHTS, dose response (AID 1347065; cut-off not given, nearly all actives have AC50 up to about 26 µM;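 further: cells exposed to compound for 48 hours before ATP readout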); conditions: CellTiter-Glo ATP luminescence
[2] = survival rescue of mitochondrial mutant cells in low glucose, primary screen, MELAS cybrids, Rieske KO mouse fibroblasts, CellTiter-Glo (AID 1508586;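 active means mean z-score across replicates of 1.96 or higher in either the MELAS or the Rieske mutant cell line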;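 further: z relative to plate mean and SD of compound and empty wells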)
[3] = biological target: NAD(+) hydrolase SARM1 (Homo sapiens) (UniProt Q6SZW1); assay: SARM1 TIR NADase inhibitors, cell lysate, NAD-Glo luminescence (AID 1508614;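 active means compound whose remaining NAD level is above about 45 nM, limit read from the data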); conditions: SAM-TIR HEK293T lysate NADase, at 1 µM, stronger effect = higher value
[4] = viability rescue of complex I mutant cybrids, primary screen, cell-based, galactose medium, ATP luminescence (AID 1645843;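 active means z-score of at least 1.8 in each of two replicates, scored against plate mean and spread of sample wells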;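 further: positive z means more ATP and so rescue of galactose-driven cybrid death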); conditions: complex I mutant cybrid cells, 72 h, stronger effect = higher value
[5] = SU-DIPG-VI glioma cell viability, MIPE4.0 library, CellTiter-Glo luminescence, qHTS (AID 1347066; cut-off not given, nearly all actives have AC50 up to about 30 µM;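 further: cells exposed to compound for 48 hours before readout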); conditions: CellTiter-Glo ATP luminescence
[6] = JHH-DIPG-1 glioma cell viability, MIPE5.0 library, CellTiter-Glo luminescence, qHTS (AID 1347067; cut-off not given, nearly all actives have AC50 up to about 26 µM;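 further: cells exposed to compound for 48 hours before readout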); conditions: JHH-DIPG-1 glioma viability, CellTiter-Glo ATP luminescence
[7] = SU-DIPG-XXV glioma cell viability, MIPE5.0 library, qHTS (AID 1347068; cut-off not given, nearly all actives have IC50 up to about 30 µM)
[8] = modifiers of HSF1 nuclear foci, imaging, Selleck Cancer Library (AID 1347162; in the data active means plate-normalised HSF1 focus index below about 0.46); conditions: human cells, at 10 µM; SSMD: measured here: HSF1 foci SSMD mean; cell count: measured here: cell number; plate-normalised HSF1 focus index: stronger effect = lower value
[9] = ovarian cancer cell viability with rucaparib, profiling panel, oncology-focused library, rucaparib conditional (AID 1508598); conditions: patient-derived ovarian cancer cells, CellTiter-Glo viability, 144 h, stronger effect = lower value
[10] = sensitizers of A549 cells to miR-34 induction, primary screen, imaging, A549 dox-inducible miR-34, nuclei and caspase counts (AID 1347080;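 active means compounds whose cell count with miR-34 switched on is under 0.7 times the count with it off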); conditions: A549 miR-34 inducible, Hoechst nuclei count, 48 h
[11] = biological target: Mitogen-activated protein kinase 7 (Homo sapiens) (UniProt Q13164); assay: ERK5 transactivation activators in reporter cells, primary screen, cell-based, HTS (AID 1508626;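 active means luciferase signal above three times the same-plate solvent-only control wells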;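 further: luciferase driven by Gal4-ERK5 fusion binding five Gal4 sites before minimal TATA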); conditions: HeLa Gal4-ERK5 transactivation, 18 h, at 5 µM, stronger effect = higher value
[12] = phospholipid biosynthesis inhibitors in animal cells, primary screen, cell-based, LOPAC library, screen 4 (AID 1347384; call rule not given here); conditions: phospholipid biosynthesis inhibition screen, at 10 µM
[13] = MELAS cybrid survival, CellTiter-Glo 48 h, stronger effect = higher value
[14] = Rieske KO mouse fibroblast survival, CellTiter-Glo 72 h
[15] = at 0.000305 µM, OCI-C5x cells, with rucaparib 10 µM, 100% = cells with rucaparib alone
[16] = at 0.000305 µM, OCI-C5x cells, without rucaparib
[17] = at 0.000305 µM, OCI-P5x cells, with rucaparib 20 µM, 100% = cells with rucaparib alone
[18] = at 0.000305 µM, OCI-P5x cells, without rucaparib
[19] = at 0.00122 µM, OCI-C5x cells, with rucaparib 10 µM, 100% = cells with rucaparib alone
[20] = at 0.00122 µM, OCI-C5x cells, without rucaparib
[21] = at 0.00122 µM, OCI-P5x cells, with rucaparib 20 µM, 100% = cells with rucaparib alone
[22] = at 0.00122 µM, OCI-P5x cells, without rucaparib
[23] = at 0.00488 µM, OCI-C5x cells, with rucaparib 10 µM, 100% = cells with rucaparib alone
[24] = at 0.00488 µM, OCI-C5x cells, without rucaparib
[25] = at 0.00488 µM, OCI-P5x cells, with rucaparib 20 µM, 100% = cells with rucaparib alone
[26] = at 0.00488 µM, OCI-P5x cells, without rucaparib
[27] = at 0.0195 µM, OCI-C5x cells, with rucaparib 10 µM, 100% = cells with rucaparib alone
[28] = at 0.0195 µM, OCI-C5x cells, without rucaparib
[29] = at 0.0195 µM, OCI-P5x cells, with rucaparib 20 µM, 100% = cells with rucaparib alone
[30] = at 0.0195 µM, OCI-P5x cells, without rucaparib
[31] = at 0.0781 µM, OCI-C5x cells, with rucaparib 10 µM, 100% = cells with rucaparib alone
[32] = at 0.0781 µM, OCI-C5x cells, without rucaparib
[33] = at 0.0781 µM, OCI-P5x cells, with rucaparib 20 µM, 100% = cells with rucaparib alone
[34] = at 0.0781 µM, OCI-P5x cells, without rucaparib
[35] = at 0.313 µM, OCI-C5x cells, with rucaparib 10 µM, 100% = cells with rucaparib alone
[36] = at 0.313 µM, OCI-C5x cells, without rucaparib
[37] = at 0.313 µM, OCI-P5x cells, with rucaparib 20 µM, 100% = cells with rucaparib alone
[38] = at 0.313 µM, OCI-P5x cells, without rucaparib
[39] = at 1.25 µM, OCI-C5x cells, with rucaparib 10 µM, 100% = cells with rucaparib alone
[40] = at 1.25 µM, OCI-C5x cells, without rucaparib
[41] = at 1.25 µM, OCI-P5x cells, with rucaparib 20 µM, 100% = cells with rucaparib alone
[42] = at 1.25 µM, OCI-P5x cells, without rucaparib
[43] = at 5 µM, OCI-C5x cells, with rucaparib 10 µM, 100% = cells with rucaparib alone
[44] = at 5 µM, OCI-C5x cells, without rucaparib
[45] = at 5 µM, OCI-P5x cells, with rucaparib 20 µM, 100% = cells with rucaparib alone
[46] = at 5 µM, OCI-P5x cells, without rucaparib
[47] = stronger effect = lower value, cell number ratio, induced over uninduced
[48] = measured here: relative caspase fold change +Dox/-Dox
[49] = measured here: total cells with miR-34 induction, stronger effect = lower value
[50] = measured here: total cells without miR-34 induction

Sequence of NAD(+) hydrolase SARM1 (Homo sapiens) (Q6SZW1 whole entry, looked up): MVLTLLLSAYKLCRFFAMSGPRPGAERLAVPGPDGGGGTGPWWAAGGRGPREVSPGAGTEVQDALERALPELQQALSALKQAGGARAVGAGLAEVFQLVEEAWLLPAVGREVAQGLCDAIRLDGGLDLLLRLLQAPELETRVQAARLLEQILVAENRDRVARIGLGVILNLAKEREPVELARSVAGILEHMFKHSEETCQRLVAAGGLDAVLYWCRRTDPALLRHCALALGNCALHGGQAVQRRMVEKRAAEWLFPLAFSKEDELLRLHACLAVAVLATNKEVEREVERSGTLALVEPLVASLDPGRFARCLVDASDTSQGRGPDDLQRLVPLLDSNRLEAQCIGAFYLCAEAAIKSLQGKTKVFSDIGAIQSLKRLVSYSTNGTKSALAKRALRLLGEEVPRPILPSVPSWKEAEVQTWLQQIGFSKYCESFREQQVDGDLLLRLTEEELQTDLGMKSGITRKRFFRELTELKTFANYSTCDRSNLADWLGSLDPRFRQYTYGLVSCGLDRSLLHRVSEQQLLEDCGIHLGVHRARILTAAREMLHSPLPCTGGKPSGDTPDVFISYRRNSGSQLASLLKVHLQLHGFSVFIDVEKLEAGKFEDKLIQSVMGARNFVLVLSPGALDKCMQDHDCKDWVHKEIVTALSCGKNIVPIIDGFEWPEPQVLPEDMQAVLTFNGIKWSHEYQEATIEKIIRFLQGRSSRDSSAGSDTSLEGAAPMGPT
Sequence of Mitogen-activated protein kinase 7 (Homo sapiens) (Q13164 whole entry, looked up, the tested form may be a part): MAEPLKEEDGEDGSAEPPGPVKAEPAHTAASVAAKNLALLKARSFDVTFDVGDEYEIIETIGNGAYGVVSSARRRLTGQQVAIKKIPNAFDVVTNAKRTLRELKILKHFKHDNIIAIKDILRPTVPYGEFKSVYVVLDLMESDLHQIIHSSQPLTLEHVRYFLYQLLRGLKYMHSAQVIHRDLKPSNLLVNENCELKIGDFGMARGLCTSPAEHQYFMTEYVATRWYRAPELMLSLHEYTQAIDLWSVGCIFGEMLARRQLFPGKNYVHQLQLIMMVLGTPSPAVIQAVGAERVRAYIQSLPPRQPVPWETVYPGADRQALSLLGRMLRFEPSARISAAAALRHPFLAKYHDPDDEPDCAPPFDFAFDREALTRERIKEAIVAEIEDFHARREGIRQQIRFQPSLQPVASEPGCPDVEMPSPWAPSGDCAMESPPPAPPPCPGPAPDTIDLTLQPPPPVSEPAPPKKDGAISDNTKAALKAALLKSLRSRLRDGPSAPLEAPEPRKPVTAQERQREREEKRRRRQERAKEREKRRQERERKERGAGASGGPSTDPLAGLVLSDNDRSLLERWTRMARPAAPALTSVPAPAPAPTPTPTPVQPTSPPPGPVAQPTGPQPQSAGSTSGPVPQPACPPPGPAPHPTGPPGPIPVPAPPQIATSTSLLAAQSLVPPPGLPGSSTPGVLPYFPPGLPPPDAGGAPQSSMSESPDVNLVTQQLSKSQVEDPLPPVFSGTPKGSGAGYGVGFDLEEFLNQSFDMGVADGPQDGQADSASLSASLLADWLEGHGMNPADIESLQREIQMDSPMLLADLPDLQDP

O=C1CCc2ccc(OCCCCN3CCN(c4cccc(Cl)c4Cl)CC3)cc2N1
active: AC50 [1] 13.2 µM
0.269 and 1.31 and -0.2: z-score [2, 14]
inactive: z-score [2, 13] -0.393 and -1.22 and -0.905 | remaining NAD [3] 10 nM | z-score [4] -1.88 and -2.22

CCC(C)n1ncn(-c2ccc(N3CCN(c4ccc(OC[C@H]5CO[C@](Cn6cncn6)(c6ccc(Cl)cc6Cl)O5)cc4)CC3)cc2)c1=O (stereo not given in full)
2.18: SSMD [8]
6750: cell count [8]
inactive: outcome [5] | outcome [6] | outcome [7] | plate-normalised HSF1 focus index [8] 1.11 | viability [9, 15] 118% | viability [9, 16] 110% | viability [9, 19] 118% | viability [9, 20] 100% | viability [9, 23] 122% | viability [9, 24] 105% | viability [9, 27] 127% | viability [9, 28] 116% | viability [9, 31] 126% | viability [9, 32] 119% | viability [9, 35] 131% | viability [9, 36] 118% | viability [9, 39] 131% | viability [9, 40] 126% | viability [9, 43] 135% | viability [9, 44] 123% | remaining NAD [3] 10 nM
active: viability [9, 17] 90.3% | viability [9, 18] 83% | viability [9, 21] 93.4% | viability [9, 22] 81.8% | viability [9, 25] 95.6% | viability [9, 26] 90.8% | viability [9, 29] 96.2% | viability [9, 30] 89.4% | viability [9, 33] 96.6% | viability [9, 34] 95.1% | viability [9, 37] 98.6% | viability [9, 38] 95.8% | viability [9, 41] 93.3% | viability [9, 42] 94.8% | viability [9, 45] 92.7% | viability [9, 46] 94.9%

CCCCc1ccc2nc(NC(=O)OC)[nH]c2c1
1770: cell count [10, 49]
inactive: fold change [10, 47] 1.15 | z-score [2, 13] -2.16
active: AC50 [1] 0.118 µM | AC50 [6] 0.332 µM
1530: cell count [10, 50]
0.509: fold change [10, 48]
0.696: z-score [2, 14]

OC[C@H]1O[C@@H](O[C@@H]2[C@@H](CO)O[C@](O)(CO)[C@H]2O)[C@H](O)[C@@H](O)[C@H]1O
11500: cell count [10, 49]
1.95: fold change [10, 48]
inactive: outcome [5] | outcome [6] | outcome [7] | fold change [10, 47] 0.922 | remaining NAD [3] 10 nM | luciferase signal [11] 16 AU
12500: cell count [10, 50]

O=C1N(c2ccccc2)c2ccccc2C1(Cc1ccncc1)Cc1ccncc1
9180 and 9540 and 7860: cell count [10, 50]
1.28 and 1.84 and 1.46: fold change [10, 48]
inactive: outcome [5] | outcome [6] | outcome [7] | fold change [10, 47] 1.1 and 0.81 and 0.995 | outcome [12] | z-score [4] -0.165 and 0.43 and -0.3
10000 and 7730 and 7820: cell count [10, 49]

Nc1nc(N)nc(-c2cc(Cl)ccc2Cl)n1
0.166 and -0.512 and 0.352: z-score [2, 14]
inactive: outcome [5] | outcome [6] | outcome [7] | z-score [2, 13] -0.19 and -0.868 and 0.283 | remaining NAD [3] 10 nM | z-score [4] 0.88 and -0.09 and 0.54

CCOC(=O)[C@H](CCc1ccccc1)N[C@@H](C)C(=O)N1[C@H](C(=O)O)C[C@@H]2CCC[C@@H]21
-0.258 (inactive) and 0.537: z-score [2, 13]
inactive: outcome [6] | outcome [7] | fold change [10, 47] 0.911 and 0.827 and 0.868 | remaining NAD [3] 10 nM | luciferase signal [11] 316 AU | z-score [4] 2.63 and 0.46
10800 and 13000 and 11500: cell count [10, 50]
9860 and 10700 and 9970: cell count [10, 49]
-0.11 and 2.28: z-score [2, 14]
1.49 and 3.09 and 1.08: fold change [10, 48]
active: AC50 [5] 16.6 µM

COc1ncnc(NS(=O)(=O)c2ccc(N)cc2)c1OC
0.874 and 2.12 and 1.28: fold change [10, 48]
0.678 and -1.38: z-score [2, 14]
10500 and 12900: cell count [10, 50]
9490 and 11800 and 9350: cell count [10, 49]
inactive: outcome [5] | outcome [6] | outcome [7] | fold change [10, 47] 0.905 and 0.917 and 0.89 | z-score [2, 13] 0.681 and -0.67 | remaining NAD [3] 10 nM | z-score [4] -0.18

CCc1c2c(nc3ccc(OC(=O)N4CCC(N5CCCCC5)CC4)cc13)-c1cc3c(c(=O)n1C2)COC(=O)[C@]3(O)CC
inactive: outcome [5] | fold change [10, 47] 0.732 and 1.02 and 1.1 | plate-normalised HSF1 focus index [8] 0.983 | z-score [2, 13] -0.914 and -2.14 | viability [9, 15] 118% | viability [9, 16] 117% | viability [9, 17] 102% | viability [9, 18] 105% | viability [9, 19] 121% | viability [9, 20] 124% | viability [9, 21] 104% | viability [9, 22] 105% | viability [9, 23] 107% | viability [9, 24] 112% | viability [9, 25] 108% | viability [9, 26] 106% | viability [9, 27] 115% | viability [9, 28] 124% | viability [9, 29] 101% | viability [9, 30] 105% | viability [9, 31] 115% | viability [9, 32] 109% | viability [9, 34] 102% | viability [9, 36] 106% | remaining NAD [3] 10 nM | z-score [4] -1.4 and -0.58
1.79 and 1.27 and 1.62: fold change [10, 48]
7510: cell count [8]
2270 and 2120 and 2140: cell count [10, 50]
1660 and 2170 and 2350: cell count [10, 49]
-0.882 and -1.55: z-score [2, 14]
-0.515: SSMD [8]
active: AC50 [6] 23.5 µM | viability [9, 33] 89.3% | viability [9, 35] 94% | viability [9, 37] 81.1% | viability [9, 38] 89.6% | viability [9, 39] 70.2% | viability [9, 40] 87% | viability [9, 41] 64.9% | viability [9, 42] 57.1% | viability [9, 43] 50.5% | viability [9, 44] 36.9% | viability [9, 45] 34.4% | viability [9, 46] 21.1%
